High-throughput results from PubChem BioAssay.
D2 ag-1: activates the human D2 dopamine receptor | P14416 | DiscoveRx PathHunter D2 beta-arrestin, luminescence, 90 min; 100% = 57 uM dopamine signal | activation, % (no concentration beside the values) | 0.084% of 360,000 active; in the data active means activation above about 40%; inconclusive means between about 15% and that limit
Target sequence (P14416 whole entry, looked up): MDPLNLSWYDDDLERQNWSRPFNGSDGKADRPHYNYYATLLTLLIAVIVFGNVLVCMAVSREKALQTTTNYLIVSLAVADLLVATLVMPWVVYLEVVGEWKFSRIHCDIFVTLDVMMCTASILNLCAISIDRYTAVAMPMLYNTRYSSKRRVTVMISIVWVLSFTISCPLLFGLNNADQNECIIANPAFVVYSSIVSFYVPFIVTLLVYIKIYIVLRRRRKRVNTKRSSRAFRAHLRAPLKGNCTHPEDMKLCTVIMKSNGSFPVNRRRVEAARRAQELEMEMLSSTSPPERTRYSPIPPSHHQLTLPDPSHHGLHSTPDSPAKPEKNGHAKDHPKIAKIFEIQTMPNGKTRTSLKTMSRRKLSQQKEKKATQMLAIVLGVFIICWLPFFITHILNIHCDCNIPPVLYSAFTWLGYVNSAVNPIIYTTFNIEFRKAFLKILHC
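DiscoveRx PathHunter D2 beta-arrestin cells (2,100/well) attached overnight, then compound-stimulated 90 min at 37 C in HBSS/10 mM HEPES/0.1% Tween-20 buffer; beta-galactosidase complementation read by luminescence after 1 h at ambient temperature. Dopamine 57 uM final (EC100) as control.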
D2 PAM-1: positively modulates the human D2 dopamine receptor allosterically; HEK293 T-REx D2, calcium flux, EC20 dopamine potentiation; AID 485347; 0.34% of 340,000 active; P14416; potentiation, % at 10 µM;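 active means potentiation over 3 SD above the plate norm, cut at about 30% in these data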; further: 0% is about no effect
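Using a no-wash calcium dye in inducible, force-coupled HEK293 Trex cells expressing D2, we tracked fluorescence each second for 180 s after compound, then for 180 s after EC20 dopamine to detect augmented signalling.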
D2 antag: antagonists of human D2 dopamine receptor | P14416 | HEK293 TREx D2 cells, calcium flux, dopamine EC80 | inhibition, % at 10 µM | 2% of 340,000 active | AID 485344; in the data active means inhibition above about 30%; inactive means below that, where a call was filed; further: 0% is about no effect
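HEK293 T-REx D2 cells, tet-induced, calcium dye no-wash. Cpd pintool add, 180 s kinetic, then EC80 DA, 180 s kinetic. Ca flux read.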
D2 PAM-2: potentiates the human D2 dopamine receptor allosterically | P14416 | DiscoveRx D2 beta-arrestin cells, luminescence, 90 min; 100% = 57 uM dopamine signal | potentiation, % (no concentration beside the values) | 0.23% of 360,000 active; in the data active means potentiation above about 50%; inconclusive means mostly about 30% to 49%
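PathHunter beta-arrestin assay in DiscoveRx D2 cells. Compounds were added with an EC20 of dopamine (50 nM final) for 90 min at 37 deg C. Luminescence was read 1 h after detection reagent, with 57 uM dopamine as the EC100 control.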
D2 ag-2: D2 dopamine receptor (human) agonism | HEK293 T-REx D2 cells, calcium flux agonist mode | activation, % at 2 µM | P14416 | 0.53% of 340,000 active | AID 485358;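 active means activation over 3 SD above normal in the single-dose calcium agonist read, cut at about 30% in these data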; further: 0% is about no effect
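In this primary screen, compounds producing a positive calcium signal within 180 s of addition to tetracycline-induced, force-coupled HEK293 Trex D2 cells are flagged; cells are dye-loaded with a no-wash calcium kit beforehand.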
Active calls of the source: *; ? = inconclusive; . = not tested or not shown. In the library only some 2.4% were active in any assay of this set; here they are far more common.

SMILES	D2 ag-1	D2 PAM-1	D2 antag	D2 PAM-2	D2 ag-2
CC(=O)NS(=O)(=O)c1ccc(NC(=O)c2cc(-c3cccs3)nc3ccccc23)cc1	1	-17	17	-1	37*
Cc1ccc2nc3ccc(N4CCCC4)nn3c(=O)c2c1	-2	-7	5	-13	-1
O=C(O)c1ccc(Nc2ncnc3ccccc23)cc1	-1	2	32*	-7	3
Cn1c(COc2ccccc2)nnc1SCc1cc(=O)[nH]c2ccccc12	1	2	39*	1	1
CN(C)CCNC(=O)c1ccc2nc(Cc3ccccc3)oc2c1	.	-7	.	.	1
O=C(COc1ccccc1)OCC(=O)c1ccc(S(=O)(=O)N2CCCCC2)cc1	-9	2	31*	-35	0
COc1ccc(SCCN2CC[C@@H](C)CCC2=O)cc1	-1	6	1	-3	1
c1ccc(CNc2nc3ccccc3n3cnnc23)cc1	-2	41*	-3	-3	0
CCC(C(=O)N1CCN(c2cc(Cl)ccc2C)CC1)n1nc(C)n2c(cc3occc32)c1=O (stereo not given)	.	-1	.	.	1
Cc1cccc(NC(=O)c2nc[nH]c2C(=O)N2CCc3ccccc3C2)c1	-1	-28	86*	-25	0
COc1ccc(-c2nn(-c3ccccc3F)cc2CNCCn2nc(C)cc2C)cc1	-4	-19	37*	-14	0
O=C(NCc1ccc(F)cc1)c1ccc2c(c1)nc1n2CCCCC1	.	-26	.	.	0
CCN(c1ccccc1)S(=O)(=O)c1cc(C(=O)OC2CCOC2=O)ccc1C (stereo not given)	-1	31*	-48	1	1
CC(C)COP(=O)(OCC(C)C)C(O)c1ccc(F)cc1 (stereo not given)	-3	1	-8	-7	1
COc1ccc(Cl)cc1S(=O)(=O)NC1CC(C)(C)NC(C)(C)C1	-3	-7	.	-1	.
CCc1ccc(NC(=O)C/C(C)=N/NC(=O)COc2ccccc2C)cc1	-5	-8	40*	-9	0
Cc1cc(C)cc(NC(=O)N2CCC(CN3CCCCCC3)CC2)c1	.	0	.	.	1
COc1cc(O)c2c(c1)OC(C)(C)CC2=O	-2	.	4	-5	1
Cc1ccc(Cl)cc1NC(=O)COC(=O)c1ccccc1O	-5	-4	4	-4	-1
CC(C)CN1CCN(Cc2c[nH]c3ccccc23)CC1CCO (stereo not given)	-1	5	-15	-4	0
CC(C)CCOP(=O)(c1ccc(N(C)C)cc1)C(O)c1ccc(Cl)cc1Cl (stereo not given)	40*	-2	2	-7	1
O=C(CCc1nc2ccccc2c(=O)[nH]1)Nc1cc(Cl)ccc1N1CCCCC1	-5	-6	43*	-5	0
CCOC(=O)c1c(C)[nH]c(C)c1S(=O)(=O)NCC1CCN(Cc2cccc(F)c2)CC1	-1	-30	74*	-22	1
COc1cc(C(=O)O/N=C2/C=CC(=O)C(C)=C2C)cc(OC)c1OC	?	0	5	72*	0
COc1cc2oc(=O)c(Br)c(C)c2c(OC)c1OC	-1	-1	39*	-2	-1
SMILES	D2 ag-1	D2 PAM-1	D2 antag	D2 PAM-2	D2 ag-2
CCOC(=O)Cc1csc(NC(=O)COc2ccc3ccccc3c2)n1	-1	-4	59*	3	1
COc1ccc(NC(=O)C2CCCN(c3cc(C)nc4ncnn34)C2)cc1 (stereo not given)	2	-11	30*	3	0
O=c1ccc(/C=C/c2ccccc2)nn1Cc1ccc(Cl)cc1Cl	-10	2	-7	-11	1
COc1ccc(CNC(=O)c2ccc(-c3nc(CSc4ccc(C)cc4)c(C)o3)cc2)cc1OC	.	4	.	.	1
O=C(CCNS(=O)(=O)c1cccc2nonc12)NC1CCCCC1	-1	-5	31*	-6	0
C=CCc1cccc(C=Nc2c[nH]c(=O)[nH]c2=O)c1O	0	-1	-4	-1	2
Cn1c(CN2CCCCC2)nc2cc(NS(=O)(=O)c3ccc(F)cc3)ccc21	-6	-19	74*	-3	0
CCOc1ccc2oc(C(=O)NC3CCN(Cc4ccccc4)CC3)c(C)c2c1	-5	-17	-12	-14	0
COc1ccc(OCC(O)CNC(C)c2ccccc2)cc1 (stereo not given)	-1	6	-10	-5	2
CCOC(=O)c1nnn(-c2nonc2N)c1CN1CCCCCC1	0	-6	15	-2	0
O=S(=O)(c1ccc(Cl)cc1)N(CCCN1CCOCC1)Cc1cccs1	3	-24	43*	-18	0
CCc1ccc(-n2nc3cc(C)c(NC(=O)c4cc(Cl)ccc4OC)cc3n2)cc1	.	0	.	.	0
COc1ccc(Cl)cc1NC(=O)c1cc(S(=O)(=O)N2CCCC2)cn1C	2	7	-8	-4	0
C=CCn1c(SCc2cc(=O)n3ccsc3n2)nc2sc(C)c(C)c2c1=O	2	36*	-2	-10	0
CCOc1ccccc1N1C(=O)CC(N(O)c2ccccc2)C1=O (stereo not given)	?	27	-13	4	1
Cc1[nH]c2ccc(C(=O)NCCCN(C)C3CCCCC3)cc2c1C	-5	-27	34*	-40	0
O=C(Cc1ccccc1[N+](=O)[O-])NCCc1ccc(F)cc1	-2	2	-29	-3	1
Cc1ccc(/C=C/C(=O)Nc2ncc(C)s2)o1	10	8	-4	25	0
Cc1cc(O)c2c(C)c(CC(=O)N3CCN(C(=O)C4COc5ccccc5O4)CC3)c(=O)oc2c1 (stereo not given)	1	3	0	0	-2
COC(=O)c1ccc(NC(=O)Cn2ccn3nc(-c4ccc(OC)cc4)cc3c2=O)cc1	.	9	.	.	1
CCOc1ccc(C(=O)CN2C(=O)NC3(CCCCCC3)C2=O)cc1	-5	5	-2	1	0
CCC(Sc1nnc2c3ccccc3n(CC)c2n1)C(=O)Nc1ccc(NC(C)=O)cc1 (stereo not given)	.	-3	.	.	0
COc1ccc(S(=O)(=O)NCC2CCCO2)cc1NC(=O)c1ccccc1F (stereo not given)	-3	-3	36*	-9	0
COc1cccc(CNC(=O)CCn2nc(C)c3c(C)n(-c4ccccc4)nc3c2=O)c1	.	-1	.	.	-1
Cc1cc(C)n(-c2ccnc3cc(Cl)ccc23)n1	-10	-10	-3	3	1
